Giardia FBPA inh: Giardia lamblia aldolase inhibition; Potency, µM (highest dose often 59.6 µM), hits mostly inhibitors; purified Giardia FBPA; actives 0.71% (n = 290,000); AID 2451; also: nearly all actives have a fitted effect of over 55% in size
Target sequence (A8B2U2 whole entry, looked up): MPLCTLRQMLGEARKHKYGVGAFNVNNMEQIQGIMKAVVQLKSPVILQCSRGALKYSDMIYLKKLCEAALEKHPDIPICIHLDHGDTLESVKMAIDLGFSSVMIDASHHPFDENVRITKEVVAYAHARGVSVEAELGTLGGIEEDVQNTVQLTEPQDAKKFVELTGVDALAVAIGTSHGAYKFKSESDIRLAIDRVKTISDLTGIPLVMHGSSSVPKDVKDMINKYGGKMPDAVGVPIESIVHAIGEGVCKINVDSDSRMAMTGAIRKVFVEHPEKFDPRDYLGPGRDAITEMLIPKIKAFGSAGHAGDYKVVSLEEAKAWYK
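40 nM FBPA preincubated 10 min at RT with compound (up to 57.5 uM final), then substrate plus GAPDH/TPI/NAD/arsenate coupling and diaphorase/resazurin added. Fluorescence read after 20 min at RT, 525/598 nm.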
TbPYK inhibitor: T. brucei pyruvate kinase inhibition; Q57TT1; TbPYK enzyme, Kinase-Glo Plus ATP luminescence, 45 min; Potency, µM (top dose mostly 76.8 µM), actives largely listed as inhibitors; actives 0.12% (n = 410,000); also: nearly all actives have a fitted effect of over 50% in size
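Activity of T. brucei pyruvate kinase was followed by Kinase-Glo Plus luminescence after the enzyme reacted 45 min at room temperature with 130 uM ADP (final) and substrate. Test compounds were added before ADP at multiple concentrations.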
Cycloheximide cs: counter-screen hit for Shiga toxin inhibitors, cycloheximide. cell reporter, cycloheximide protein synthesis inhibition counterscreen. max response, %. actives 12% (n = 300,000). AID 2314; in the data active = max response mostly above about 13%, no sharp cut-off; inactive = mostly below about 14%; also: read at 38.3 µM for the half of the compounds with a filed dose
Shiga toxin inh: blocks Shiga toxin action in Vero cells | Vero cells, Shiga toxin protein synthesis inhibition reporter | inhibition, % at 38.7 µM | actives 9.2% (n = 290,000); in the data active = inhibition mostly above about 28%, no sharp cut-off; inactive = mostly below about 43%
RE007 growth inh: less growth of the S. pombe RE007 Vpr strain. Potency, µM (series often up to 92.2 µM), hits mostly inhibitors. actives 0.21% (n = 360,000). S. pombe RE007 Vpr strain, BacTiter-Glo ATP luminescence, 24 h; active = well fitted falling curve with a large enough effect; inconclusive = small, poorly fitted or top-dose-only effect; inactive = no such curve, though single readings can be large or run the other way; also: nearly all actives have a fitted effect of over 50% in size
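Fission yeast strain RE007, carrying one chromosomally integrated HIV-1 vpr copy, was seeded at OD 0.01 in PMG+AL medium with 23 nL pinned compound. After 24 h at 30 °C and 99% humidity, viability was read by BacTiter-Glo luminescence.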
LmPK inh: LmPK (Leishmania mexicana) enzyme inhibition | Potency, µM (series often up to 57.5 µM), usual class: inhibitors | purified LmPK, Kinase-Glo ATP luminescence, 1 h | Q27686 | actives 0.37% (n = 290,000)
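In 50 mM imidazole pH 7.2 with 7 mM MgCl2, LmPK (0.1 nM) turned over PEP (0.5 mM) and ADP (0.1 mM) for 1 h at room temperature. Luciferase read-out of ATP.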
A number is an active result; i = inactive; ? = inconclusive; nt = not tested or not shown; + = active, no number; [ ] = dose if it differs, or a comment. This is one part of a sample in which hits are shown more often than they occur. Unless noted, calls follow the shape of the dose curve; as a rule, active = well fitted curve in the direction sought with a large enough effect; inconclusive = small, poorly fitted or top-dose-only effect, or another doubt; inactive = no such curve, though single readings can be large; an effect the other way counts as inactive or inconclusive.

SMILES	Giardia FBPA inh	TbPYK inhibitor	Cycloheximide cs	Shiga toxin inh	RE007 growth inh	LmPK inh
N#C/C(=C\c1ccccc1)c1nc(-c2cc3c(ccc4ccccc43)oc2=O)cs1	nt	i	nt	nt	nt	nt
CC(Cc1cccnc1)NC(=O)CCc1nnc(-c2ccccc2)o1 (configuration not stated)	i	i	i	i	i	i
COc1ccc(-n2c(=O)c3sc4ccccc4c3n(CC(=O)NC3CCCCC3)c2=O)cc1	nt	i	nt	nt	nt	nt
O=C(N/N=C\c1ccc(-c2cccc(Cl)c2)o1)C(=O)NC1CCCC1	i	i	i	i	i	i
CC(C)C1Cc2c(sc(NC(=S)NC(=O)c3ccccc3)c2C#N)CO1 (configuration not stated)	i	i	i	i	i	i
O=c1c(-c2cc(F)cc(F)c2)nc2cnc(N3CCOCC3)nc2n1Cc1ccc(F)cc1	i	nt	nt	nt	nt	nt
Cc1occc1C(=O)N/N=C/c1cccc2ccccc12	i	i	44.4	87.3	i	i
COc1ccc(C(=O)N2CC(c3ccccc3)CC2=O)cc1 (configuration not stated)	i	i	44	63	i	i
Cc1ccc(-c2cc(C(=O)N3CCOCC3)no2)cc1	i	i	i	i	i	i
CCOC(=O)c1c(C)[nH]c(C(=O)NNC(=O)c2ccc(Br)cc2)c1C	nt	i	nt	nt	i	nt
COc1cccc([C@@H]2Oc3ccc(OC)cc3C(=O)[C@H]2OC(=O)NS(=O)(=O)c2ccc(C)cc2)c1	i	nt	nt	nt	nt	nt
O=C(Nc1ccc2nn(-c3ccccc3)nc2c1)c1ccc(Br)o1	i	i	13	74	i	i
O=C(Nc1cccnc1)c1ccccc1O	i	i	20.7	57.6	i	i
C=CCn1c(-c2cccs2)nc2ccccc21	i	i	16	23	i	i
COc1cc([C@@H]2c3cc4c(cc3C(OC3OC5COC(C)OC5C(O)C3O)C3COC(=O)[C@@H]32)OCO4)cc(OC)c1O (some centres not stated)	i	nt	nt	nt	nt	nt
O=C(Nc1cc(F)ccc1F)c1cc2nc(-c3ccco3)cc(C(F)(F)Cl)n2n1	nt	i	nt	nt	nt	nt
Cc1ccnc(NC(=O)c2ccc(N3C(=O)CCC3=O)cc2)c1	i	i	45	49	i	i
Clc1ccc2c(c1)-c1c(cnc3cc(-c4ccccc4)nn13)CO2	nt	i	nt	nt	nt	nt
O=C(Nc1ccc(Nc2ccccc2)cc1)c1ccccc1	nt	i	nt	nt	i	nt
CCc1ccc2oc(-c3ccc(NC(C)=O)cc3)nc2c1	i	i	60.8	145.0	5.62µM	i
O=C(COc1ccccc1)N1CCN(C(=O)c2ccco2)CC1	i	i	i	i	i	i
Cc1cccc(C(=O)NC2(C(F)(F)F)N=C(c3ccccc3)N(C3CCCCC3)C2=O)c1 (configuration not stated)	nt	i	nt	nt	nt	nt
OC1CCN(Cc2ccc(OCc3ccccc3)cc2)CC1	i	i	19	nt	i	i
Cc1ccc(NC(=O)c2sc3nc(N4CCOCC4)c4c(c3c2N)CC(C)(C)OC4)cc1	?	i	22	i	i	i
O=C(CSc1nc2ccccc2[nH]1)Nc1cccc(S(=O)(=O)N2CCOCC2)c1	i	i	i	i	i	i
SMILES	Giardia FBPA inh	TbPYK inhibitor	Cycloheximide cs	Shiga toxin inh	RE007 growth inh	LmPK inh
Cc1ccc(C(=O)NCCc2ccccc2)cc1	i	i	i	i	i	i
O=C(Cc1cccs1)Nc1nc2c(s1)CCCC2	i	i	54	132	?	i
CC(=O)NC12CC3CC(C1)CC(C(=O)Nc1nc4ccc(F)cc4s1)(C3)C2	nt	i	45	71	i	i
COc1ccc(NC(=S)Nc2cc(C)cc(C)n2)cc1OC	i	i	21	i	i	i
COc1ccc(C(=O)OCC(=O)N2CCCC2=O)c(OC)c1	i	i	33	75	i	i
C=CCN1/C(=C2/SC(=S)N(C)C2=O)Sc2ccccc21	i	nt	i	i	nt	i
CC(C)OC(=O)c1cn(Cc2c(F)cccc2F)c2sc(-c3ccc(NC(=O)C(C)C)cc3)c(CN(C)Cc3ccccc3)c2c1=O	i	nt	i	i	nt	nt
O=C(Cc1n[nH]c(=O)c2ccccc12)NCc1ccccc1	i	i	i	i	i	i
CC(=O)Nc1ccc(S(=O)(=O)NC2(C(F)(F)F)C(=O)Nc3c2c(=O)[nH]c(=O)n3-c2cccc(Cl)c2)cc1 (configuration not stated)	nt	i	nt	nt	nt	nt
Cc1cc(/C=N\NC(=O)c2cccs2)c(C)n1-c1ccc2ncccc2c1	i	i	40	135	i	i
COc1ccc(-c2nc3c(c4c2C[C@H](c2ccccc2)OC4)CN(C(=O)NCCc2c[nH]c4ccccc24)CC3)c(C)c1	i[12.9 µM]	nt	nt	nt	nt	i[11.5 µM]
O=S(=O)(N/N=C\c1ccccc1O)c1ccc(Cl)cc1	i	i	27	i	i	i
COc1ccc(NC(=O)COc2ccccc2)c(OC)c1	i	i	34	51	?	i
O=[N+]([O-])c1cccc(-c2nc(-c3ccccc3)no2)c1	i	i	i	49	i	i
CCNc1ncc2nc(-c3cccs3)c(=O)n(Cc3cccs3)c2n1	i	nt	nt	nt	nt	nt
CCn1c(SCC(=O)O)nnc1-c1ccccc1OC	i	i	49	103	i	i
O=C(Nc1ncc(Cc2cccc(C(F)(F)F)c2)s1)C1CCCO1 (configuration not stated)	i	i	34.3	35.0	i	i
O=C(O)Cn1cc(/C=N/Nc2ccc([N+](=O)[O-])cn2)c2ccccc21	i	i	28	35	i	i
O=C(NNC(=S)Nc1ccccc1Cl)c1ccccc1Cl	nt	i	i	i	i	i
COc1ccc(C(=O)Nc2ccccc2C(=O)Nc2cccc(C)n2)cc1	i	i	9.8	28.1	i	i
O=C(Nc1ccccc1)C1=C[C@@H](C2CC2)C[C@@H](OCc2ccc(CO)cc2)O1	i	i	35.4	47.3	i	i
COC1c2ccccc2C(=O)N1CCc1ccc(Cl)cc1 (configuration not stated)	i	i	16	41	i	i
CN1CCN(C(=O)COc2ccc3ccccc3c2)CC1	i	i	14	31	i	i
O=C(NCCc1ccccc1)c1ccc2c(c1)OCCCO2	i	i	i	i	i	?
Cc1ccc(-c2csc(NC(=O)c3ccccc3Cl)c2C(=O)O)cc1	i	i	23	40	i	i
SMILES	Giardia FBPA inh	TbPYK inhibitor	Cycloheximide cs	Shiga toxin inh	RE007 growth inh	LmPK inh
CCOc1ccc(CCNC(=O)Cn2nc(CC)n3c(cc4c(OC)cccc43)c2=O)cc1OCC	nt	i	nt	nt	nt	nt
CCN(c1cccc(C)c1)S(=O)(=O)c1ccc(N2CCCCS2(=O)=O)cc1	nt	i	nt	nt	nt	nt
Cc1ccc(NC(=S)NC(=O)C2CCCC2)cc1C	nt	i	50	91	?	i
CN(C)Cc1c(O)ccc2c(=O)c(-c3ccc(Cl)cc3)coc12	i	i	14.2	i	i	i
CCc1cccc(NC(=O)C2CCCN(c3ncnc4onc(-c5ccc(F)cc5)c34)C2)c1 (configuration not stated)	nt	i	nt	nt	nt	nt
CCOC(=O)c1[nH]c2ccc(OCC)cc2c1NC(=O)CN1CCN(c2ccccc2)CC1	i	i	28.5	i	i	i
COc1cc2[nH]c3ccccc3c2cc1C	i	i	53	69	i	i
CCOc1ccc2oc(=O)cc(CN3CCN(c4cc(C)ccc4C)CC3)c2c1	nt	i	nt	nt	nt	nt
Cc1ccc(NC(=O)c2ccccc2NC(=O)CCC(=O)O)cc1	i	i	44.9	19.5	i	i
